Measurements taken from PubChem BioAssay AID1159580 (chemical genetic matrix, 2015).
The whole screen tested about 5,500 compounds, of which about 2,000 (36%) were called active. Roughly 18% stayed inconclusive and do not appear here. This is one part of the list. Values without a mark were called inactive. Cut-off read from the data, not from the text of the source: active = normalized growth mostly below about 0.91 (no sharp cut-off); inconclusive = no clear call, values can overlap the other calls; inactive = mostly above about 0.92.

Experiment: chemical genetic growth profiling, strain panel (AID 1159580);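 note: tested at 20 µM; growth read once vehicle control cultures reached saturation at 30 °C; 1 = growth at the plate median or of vehicle wells; lower values mean less growth of the strain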
Conditions: S. cerevisiae deletion strains, growth OD
[1] = locus YAR019C, strain CDC15, hits give low values
[2] = locus YBL105C, strain PKC1, hits give low values
[3] = locus YBR135W, strain CKS1, hits give low values
[4] = locus YBR136W, strain MEC1, hits give low values
[5] = locus YBR160W, strain CDC28, hits give low values
[6] = locus YDL017W, strain CDC7, hits give low values
[7] = locus YDL028C, strain MPS1, hits give low values
[8] = locus YDL101C, strain DUN1, hits give low values
[9] = locus YDL108W, strain KIN28, hits give low values
[10] = locus YDL132W, strain cdc53, hits give low values
[11] = locus YDL214C, strain PRR2, hits give low values
[12] = locus YDR052C, strain DBF4, hits give low values
[13] = locus YDR054C, strain cdc34, hits give low values
[14] = locus YDR226W, strain ADK1, hits give low values
[15] = locus YDR477W, strain SNF1, hits give low values
[16] = locus YER123W, strain YCK3, hits give low values
[17] = locus YER133W, strain GLC7, hits give low values
[18] = locus YFL009W, strain cdc4, hits give low values
[19] = locus YFL029C, strain CAK1, hits give low values
[20] = locus YFR003C, strain YPI1, hits give low values
[21] = locus YFR019W, strain FAB1, hits give low values
[22] = locus YFR028C, strain CDC14, hits give low values
[23] = locus YGR040W, strain KSS1, hits give low values
[24] = locus YGR052W, strain FMP48, hits give low values
[25] = locus YGR092W, strain DBF2, hits give low values
[26] = locus YHR030C, strain SLT2, hits give low values
[27] = locus YHR079C, strain IRE1, hits give low values
[28] = locus YHR082C, strain KSP1, hits give low values
[29] = locus YHR205W, strain SCH9, hits give low values
[30] = locus YIL147C, strain SLN1, hits give low values
[31] = locus YJL095W, strain BCK1, hits give low values
[32] = locus YJL128C, strain PBS2, hits give low values
[33] = locus YJL157C, strain FAR1, hits give low values
[34] = locus YJR016C, strain ILV3, hits give low values
[35] = locus YJR066W, strain TOR1 (second series), hits give low values
[36] = locus YJR066W, strain TOR1, hits give low values
[37] = locus YKL048C, strain ELM1, hits give low values
[38] = locus YKL067W, strain YNK1, hits give low values
[39] = locus YKL101W, strain HSL1, hits give low values
[40] = locus YKL193C, strain SDS22, hits give low values
[41] = locus YKL203C, strain TOR2, hits give low values
[42] = locus YLR113W, strain HOG1, hits give low values
[43] = locus YLR133W, strain CKI1, hits give low values
[44] = locus YLR403W, strain SFP1, hits give low values
[45] = locus YML070W, strain DAK1, hits give low values
[46] = locus YMR001C, strain CDC5, hits give low values
[47] = locus YMR205C, strain PFK2 (second series), hits give low values
[48] = locus YMR277W, strain FCP1, hits give low values
[49] = locus YNL006W, strain LST8, hits give low values
[50] = locus YNL020C, strain ARK1, hits give low values
[51] = locus YNL161W, strain CBK1, hits give low values
[52] = locus YNL183C, strain NPR1, hits give low values
[53] = locus YNL207W, strain RIO2, hits give low values
[54] = locus YNL222W, strain SSU72, hits give low values
[55] = locus YNL307C, strain MCK1 (second series), hits give low values
[56] = locus YOL078W, strain AVO1, hits give low values
[57] = locus YOL136C, strain PFK27, hits give low values
[58] = locus YOR061W, strain CKA2, hits give low values
[59] = locus YOR119C, strain RIO1, hits give low values
[60] = locus YOR231W, strain MKK1, hits give low values
[61] = locus YOR329C, strain SCD5, hits give low values
[62] = locus YPL031C, strain PHO85, hits give low values
[63] = locus YPL153C, strain RAD53, hits give low values
[64] = locus YPL204W, strain HRR25, hits give low values
[65] = locus YPL209C, strain IPL1, hits give low values
[66] = locus YPL256C, strain CLN2, hits give low values
[67] = locus YPR025C, strain CCL1, hits give low values
[68] = locus YPR106W, strain ISR1, hits give low values
[69] = locus YPR111W, strain DBF20, hits give low values
[70] = strain NNK1, hits give low values
[71] = strain TSCII, hits give low values

COC(=O)C1=C(Nc2ccccc2NS(=O)(=O)c2ccc(C(F)(F)F)cc2Cl)CSC1
normalized growth [1]: 0.977 | normalized growth [2]: 0.983 | normalized growth [3]: 0.976 | normalized growth [4]: 0.978 | normalized growth [5]: 0.977 | normalized growth [6]: 0.973 | normalized growth [7]: 0.976 | normalized growth [8]: 0.962 | normalized growth [9]: 0.985 | normalized growth [10]: 0.984 | normalized growth [11]: 0.939 | normalized growth [12]: 0.987 | normalized growth [13]: 0.995 | normalized growth [14]: 0.972 | normalized growth [15]: 0.947 | normalized growth [16]: 0.944 | normalized growth [17]: 0.966 | normalized growth [18]: 0.985 | normalized growth [19]: 0.973 | normalized growth [20]: 0.984 | normalized growth [21]: 0.976 | normalized growth [22]: 0.964 | normalized growth [23]: 0.933 | normalized growth [24]: 1.03 | normalized growth [25]: 0.957 | normalized growth [26]: 0.977 | normalized growth [27]: 0.97 | normalized growth [28]: 1.02 | normalized growth [29]: 0.972 | normalized growth [30]: 0.987 | normalized growth [31]: 0.985 | normalized growth [32]: 0.919 | normalized growth [33]: 0.949 | normalized growth [34]: 0.972 | normalized growth [35]: 0.942 | normalized growth [36]: 1.03 | normalized growth [37]: 0.945 | normalized growth [38]: 0.959 | normalized growth [39]: 0.932 | normalized growth [40]: 0.975 | normalized growth [41]: 1.01 | normalized growth [42]: 0.84 (active) | normalized growth [43]: 0.937 | normalized growth [44]: 0.903 | normalized growth [45]: 0.928 | normalized growth [46]: 0.977 | normalized growth [47]: 0.952 | normalized growth [48]: 0.985 | normalized growth [49]: 0.989 | normalized growth [50]: 0.951 | normalized growth [51]: 0.977 | normalized growth [52]: 0.966 | normalized growth [53]: 0.967 | normalized growth [54]: 0.978 | normalized growth [55]: 0.953 | normalized growth [56]: 0.975 | normalized growth [57]: 0.935 | normalized growth [58]: 0.955 | normalized growth [59]: 1.02 | normalized growth [60]: 0.91 | normalized growth [61]: 0.985 | normalized growth [62]: 0.971 | normalized growth [63]: 0.948 | normalized growth [64]: 0.936 | normalized growth [65]: 0.975 | normalized growth [66]: 0.918 | normalized growth [67]: 0.982 | normalized growth [68]: 0.943 | normalized growth [69]: 0.979 | normalized growth [70]: 0.971 | normalized growth [71]: 0.978

COC(=O)c1sccc1NS(=O)(=O)c1cc(Cl)cc(Cl)c1
normalized growth [1]: 0.955 | normalized growth [2]: 0.946 | normalized growth [3]: 0.958 | normalized growth [4]: 0.951 | normalized growth [5]: 0.947 | normalized growth [6]: 0.954 | normalized growth [7]: 0.958 | normalized growth [8]: 0.949 | normalized growth [9]: 0.961 | normalized growth [10]: 0.958 | normalized growth [11]: 0.975 | normalized growth [12]: 0.957 | normalized growth [13]: 0.944 | normalized growth [14]: 0.954 | normalized growth [15]: 0.977 | normalized growth [16]: 0.994 | normalized growth [17]: 0.987 | normalized growth [18]: 0.954 | normalized growth [19]: 0.951 | normalized growth [20]: 0.957 | normalized growth [21]: 0.967 | normalized growth [22]: 0.958 | normalized growth [23]: 0.981 | normalized growth [24]: 1.05 | normalized growth [25]: 0.948 | normalized growth [26]: 1.04 | normalized growth [27]: 1.01 | normalized growth [28]: 1.06 | normalized growth [29]: 0.992 | normalized growth [30]: 0.955 | normalized growth [31]: 1.07 | normalized growth [32]: 0.925 | normalized growth [33]: 0.976 | normalized growth [34]: 0.959 | normalized growth [35]: 1.01 | normalized growth [36]: 1.06 | normalized growth [37]: 0.939 | normalized growth [38]: 0.973 | normalized growth [39]: 0.959 | normalized growth [40]: 0.958 | normalized growth [41]: 1.05 | normalized growth [42]: 0.92 | normalized growth [43]: 0.962 | normalized growth [44]: 0.996 | normalized growth [45]: 0.991 | normalized growth [46]: 0.949 | normalized growth [47]: 0.978 | normalized growth [48]: 0.96 | normalized growth [49]: 0.96 | normalized growth [50]: 0.964 | normalized growth [51]: 0.954 | normalized growth [52]: 1.02 | normalized growth [53]: 0.955 | normalized growth [54]: 0.953 | normalized growth [55]: 0.956 | normalized growth [56]: 0.963 | normalized growth [57]: 0.996 | normalized growth [58]: 0.979 | normalized growth [59]: 1.03 | normalized growth [60]: 0.986 | normalized growth [61]: 0.961 | normalized growth [62]: 0.987 | normalized growth [63]: 1.01 | normalized growth [64]: 0.975 | normalized growth [65]: 0.947 | normalized growth [66]: 0.963 | normalized growth [67]: 0.957 | normalized growth [68]: 0.945 | normalized growth [69]: 0.935 | normalized growth [70]: 0.948 | normalized growth [71]: 0.952
